Consider 2 molecules from the supplement of paper PMC10105736.

A number with no mark means an inactive call.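 Rule for the calls: active = MAPPIT score above the 99th percentile of random reference set scores in the same batch; inactive = at or below it.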

Holding throughout (experiment): MAPPIT interaction score (arbitrary units); higher = stronger binary interaction signal, active = hit call of the paper
One test deals with trbd. The following applies: MAPPIT configuration: N-N; pair source set: screen_1. As to the method:
(§1)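 MAPPIT in HEK293T cells: Drosophila bait and prey ORFs (from the FlyBi ORF collection) were co-transfected in quadruplicate, with two wells stimulated by erythropoietin. Interaction-dependent JAK-STAT activation was read out with a STAT-responsive firefly luciferase reporter. Positive calls use the 99th percentile of random reference set (RRS) scores within each batch […]. Batches Dvs01 and Dvs02 used the N-N configuration and Dvs04 the N-C configuration. Pairs come from FlyBi screens, CuraGen, DPiM, Finley Y2H, Lit-BM-16, Lit-BS-16 and RRS.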

For another test, the target named is CG14767. The following applies: pair source set: RRS. As to the method:
as §1

Another test addresses CG30472. The following applies: MAPPIT configuration: N-N; pair source set: RRS. Here is the method:
as §1
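Note: HEK293T cells with Epo stimulation, STAT-responsive firefly luciferase reporter, fold induction versus unstimulated cells divided by the larger fold induction of two negative controls lacking either bait or prey.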

B1: CG5902 (protein)
chain: MSNSHYNNYQQQQPHSSNGDPEYQHQQMVHQPQRFSNGHGMKTVAVPDMCLFCFEVLDCELNNVDGPSVPVFSNDAYPLFVTWKIGRDKRLRGCIGTFSAMELHHGLREYALTSAFKDSRFAPISRDELPRLTVSVSILQNFEEAQGHLDWQLGVHGIRIEFLTERGCKRTATYLPQVATEQGWDQLQTIDSLLRKGGYRAAITPETRKSIKLTRYRSQEIQMHYKEYREYQERRAQFGKVQC
Consider B1, for which the MAPPIT interaction score with trbd is 2.52 (active).

B2: nAChRbeta1 (protein)
chain: MESSCKSWLLCSILVLVAFSLVSASEDEERLVRDLFRGYNKLIRPVQNMTQKVGVRFGLAFVQLINVNEKNQVMKSNVWLRLVWYDYQLQWDEADYGGIGVLRLPPDKVWKPDIVLFNNADGNYEVRYKSNVLIYPTGEVLWVPPAIYQSSCTIDVTYFPFDQQTCIMKFGSWTFNGDQVSLALYNNKNFVDLSDYWKSGTWDIIEVPAYLNVYEGDSNHPTETDITFYIIIRRKTLFYTVNLILPTVLISFLCVLVFYLPAEAGEKVTLGISILLSLVVFLLLVSKILPPTSLVLPLIAKYLLFTFIMNTVSILVTVIIINWNFRGPRTHRMPMYIRSIFLHYLPAFLFMKRPRKTRLRWMMEMPGMSMPAHPHPSYGSPAELPKHISAIGGKQSKMEVMELSDLHHPNCKINRKVNSGGELGLGDGCRRESESSDSILLSPEASKATEAVEFIAEHLRNEDLYIQTREDWKYVAMVIDRLQLYIFFIVTTAGTVGILMDAPHIFEYVDQDRIIEIYRGK
As to B2, the MAPPIT interaction score with CG14767 (MAPPIT configuration: N-C) is 0.324; with CG14767 (MAPPIT configuration: N-N) it was 0.0737; in the test with CG30472, -0.0464.
